Measured values: PubChem BioAssay
Unmarked numbers belong to inactive results. The source made the active and inactive calls.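 Rule for the calls: active = compounds that lower survival of DLD-1 colon cancer cells in the luminescence readout, no cutoff given; inactive = the rest.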 Positions of bridges follow the written chain, without caps; N, C: chain ends. Non-standard residues stand in square brackets, D forms with d. Residues, ends and D or L forms follow the SMILES beside them. hArg = N=C(N)NCCCC[C@H](N)C(=O)O; Mpa = O=C(O)CCS

experiment: decreased DLD-1 cellular survival, CellTiter-Glo luminescent readout, NPC compound collection, primary HTS (AID 1117346); settings: DLD-1 viability, CellTiter-Glo luminescence; at 20 µM (top of the series)

SMILES | viability decrease (inhibition)
C/C(=C(/OCCOc1ccc(Cl)cc1)c1ccc(Cl)cc1Cl)n1ccnc1 | 105% (active)
Cc1ccc(-c2ccccc2C#N)cc1 | -11%
COc1cc(NS(=O)(=O)c2ccc(N)cc2)nc(C)n1 | 6.1%
C=C(C)C(=O)OCC(O)CO (centres undefined) | 20.3%
CC(C)CCCC(C)CCCC(C)CCCCC(C)CCCC(C)CCCC(C)C (centres undefined) | -26.5%
Cc1cc(O)c(C)c(C)c1O | -26.1%
Cc1cc(O)c(Cl)c(C)c1Cl | -12.3%
C/C=C(/C(=C/C)c1ccc(OC(C)=O)cc1)c1ccc(OC(C)=O)cc1 | 97.2% (active)
C=CCN1CCc2nc(N)sc2CC1 | -3.4%
COc1ccccc1OCC1CNC(=O)O1 (centres undefined) | -2.8%
O=P(O)(O)C(O)(Cc1cnc2ccccn12)P(=O)(O)O | 9.7%
O=C(O)CNC(=O)c1ccccc1I | -17.7%
CC(=O)Nc1ccc(OC(=O)c2ccccc2OC(C)=O)cc1 | -10.1%
CCN1CCCC1CN (centres undefined) | 12.4%
CCOc1ccc(C(=O)OCCN(CC)CC)cc1 | 8.4%
O=C(NCCc1c[nH]c2ccccc12)c1cccnc1 | -0.95%
CCC(Cc1c(I)cc(I)c(O)c1I)C(=O)O (centres undefined) | 1.1%
CC(O)CCCCn1c(=O)c2c(ncn2C)n(C)c1=O (centres undefined) | 6.4%
C[C@]12C=CC(=O)C=C1[C@@H](F)C[C@@H]1[C@@H]2[C@@H](O)C[C@@]2(C)[C@H]1CC[C@]2(O)C(=O)CO | -6.1%
NCC(=O)O | 7.4%

SMILES | viability decrease (inhibition)
CCOCCn1c(C2CCN(CCc3ccc(C(C)(C)C(=O)O)cc3)CC2)nc2ccccc21 | -10.2%
C[C@H]1C[C@H]2[C@@H]3CCC4=CC(=O)C=C[C@]4(C)[C@@]3(Cl)[C@@H](O)C[C@]2(C)[C@@]1(O)C(=O)CO | 13.2%
NC(=O)[C@@H]1CSSCCC(=O)N[C@@H](CCCCN=C(N)N)C(=O)NCC(=O)N[C@@H](CC(=O)O)C(=O)N[C@@H](Cc2c[nH]c3ccccc23)C(=O)N2CCC[C@H]2C(=O)N1 ([Mpa][hArg]GDWPC-NH2; disulfide 1-7) | 0.2%
COC(=O)C1=C(C)NC(COC(N)=O)=C(C(=O)OC(C)C)C1c1cccc(Cl)c1Cl (centres undefined) | 68.5% (active)
C[N+](C)(CCOc1ccccc1)Cc1cccs1 | 1.8%
O=C(O)c1[nH]n(-c2ccc(S(=O)(=O)O)cc2)c(=O)c1N=Nc1ccc(S(=O)(=O)O)cc1 | 6.5%
c1ccc(OCc2ccc(CCCN3CCOCC3)cc2)cc1 | 19.4%
CCS(=O)(=O)c1ccc(OC)c(C(=O)OC)c1 | 8.8%
COC(=O)/C=C(/C)N | -8.3%
N#CCC(=O)NN | 4.5%
Nc1nc(-c2ccccc2)c(Br)c(=O)[nH]1 | 0.7%
CCCCCC=CCC=CCCCCCCCC(=O)OCC | 54.5% (active)
CCCCCCCC/C=C\CCCCCCCCN | 106% (active)
C/C(=C(\CCO)SS/C(CCO)=C(\C)N(C=O)Cc1cnc(C)nc1N)N(C=O)Cc1cnc(C)nc1N | 7.4%
Cc1onc(-c2c(F)cccc2Cl)c1C(=O)Cl | 2.8%
CSCC[C@H](N)C(=O)O | -6%
CCCCCC(N)=O | -11.8%
CCCCCCCCCCCCCCCCCCN(C)C | -0.1%
O=C(Cn1ccnc1[N+](=O)[O-])NCc1ccccc1 | 1%
